PubChem BioAssay (NCI)
About 79,000 compounds went through this panel and 15% of them were active in at least one assay; those are over-represented in the sample as a whole. Cut-off read from the data, not from the text of the source: active = growth inhibition above about 70%; inactive = the rest.

Assays:
[1] = NCI Yeast Anticancer Drug Screen. Data for the rad50 strain (AID 155);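 note: 0% = growth of vehicle-only cultures of the same strain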; settings: S. cerevisiae rad50 strain growth inhibition; at 50.0 µM; hits give high values
Summary of the method: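 Genetically altered yeast (DNA repair pathway); compound treatment; growth inhibition vs vehicle ctrl.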

[2] = NCI Yeast Anticancer Drug Screen. Data for the mec2-1 strain (AID 157); settings: S. cerevisiae mec2-1 strain, at 50.0 µM, hits give high values
Summary of the method: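 Test agents were screened against the mec2-1 yeast strain, with defined DNA repair or cell cycle alteration. Growth was scored as inhibition against vehicle-only controls.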

[3] = NCI Yeast Anticancer Drug Screen. Data for the sgs1 mgt1 strain (AID 161);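 note: 0% = growth of cultures given vehicle only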; settings: S. cerevisiae sgs1 mgt1 strain, at 50.0 µM, hits give high values
Summary of the method: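 Inhibition of yeast growth, normalised to vehicle-treated controls, is reported for a strain bearing genetic alterations in DNA damage repair.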

[4] = NCI Yeast Anticancer Drug Screen. Data for the cln2 rad14 strain (AID 165);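 note: 0% = growth equal to vehicle treated cultures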; settings: S. cerevisiae cln2 rad14 strain, at 50.0 µM, hits give high values
Summary of the method: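 Growth of compound-exposed yeast (cln2 rad14 genotype) measured and expressed as inhibition relative to vehicle.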

[5] = NCI Yeast Anticancer Drug Screen. Data for the bub3 strain (AID 167); settings: S. cerevisiae bub3 mutant strain, at 50.0 µM, hits give high values
Summary of the method: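 Yeast carrying a defined mutation is treated with each compound, and growth is compared with that of vehicle-exposed cells to give inhibition.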

[6] = NCI Yeast Anticancer Drug Screen. Data for the mlh1 rad18 strain (AID 175); settings: S. cerevisiae mlh1 rad18 strain growth inhibition; at 50.0 µM; hits give high values
Summary of the method: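 In this whole-cell yeast screen, a strain with altered DNA damage repair is challenged with compound, and its growth is measured against matched vehicle-treated controls.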

Measured: growth inhibition

COc1ccccc1NC(=O)C(=O)C1C(=O)Nc2ccccc2S1=O (stereo unspecified)
inactive: [1] -14.3% | [2] -21.1% | [3] -44.6% | [4] 2.45% | [5] -41% | [6] -45.5%

CN1CCC(C)(c2ccccc2)C(=O)C1 (stereo unspecified)
inactive: [1] 2% | [2] 3.85% | [3] 11% | [4] -28.6% | [5] -10.3% | [6] 12.7%

O=CNCC1(c2ccccc2)CCNCC1
inactive: [1] 2.25% | [2] -3.25% | [3] 8.05% | [4] -1.7% | [5] 4.4% | [6] -4.6%

c1ccc2c(c1)Cc1ccc3ccccc3c1-2
inactive: [1] 56% | [2] 28.7% | [3] 34.4% | [4] 35.8% | [5] 64.3% | [6] 35.1%

O=S(=O)(CC1=NC2C=CC=CC2N=C1)NCc1ccccc1 (stereo unspecified)
inactive: [1] 7.3% | [2] -18.9% | [3] 12.8% | [4] 30.3% | [5] 25.6% | [6] -11.8%

CCN1N=CSC12C(=O)N(c1ccccc1)C(=O)N2c1ccccc1 (stereo unspecified)
inactive: [1] -20.6% | [2] -15.1% | [3] -31.9% | [4] 0.35% | [5] -14.7% | [6] -38.6%

O=C(c1ccccc1)c1ccncc1
inactive: [1] 28.2% | [2] -4.4% | [3] -27.2% | [4] -1% | [5] -1.9% | [6] -3.1%

CN(C)/N=N/c1nc2c(c(=O)n(C)c(=O)n2C)n1CC(O)CO (stereo unspecified)
inactive: [1] 11.4% | [2] 29% | [3] 22.1% | [4] -2.85% | [5] 2% | [6] 27.1%

COc1c(C(=O)/C(=N/Nc2cccc(Cl)c2)C(C)=O)c(O)c(OC)c2occc12
inactive: [1] -5.15% | [2] -8% | [3] -6.6% | [4] -8.5% | [5] 8.2% | [6] 7.65%

COC(=O)c1nnn(-c2ccc(C)c(C)c2)c1C(=O)c1ccccc1
inactive: [1] -2.7% | [2] -2.5% | [3] -15.2% | [4] 16.5% | [5] -8.25% | [6] 29.1%

CCC(/C=C/c1ccccc1)=N\NC(=O)c1ccc(Cl)cc1
inactive: [1] 16.2% | [2] 5.5% | [3] 7.5% | [4] 1.7% | [5] 19.9% | [6] 7.95%

COCC/C=C\CN(C(C)C)C(C)C
inactive: [1] -9.5% | [2] -13.3% | [3] -0.4% | [4] 5.45% | [5] 3.5% | [6] 1.05%

O=C1OC(=O)C(c2ccccc2)=C1c1ccccc1
inactive: [1] 10.6% | [2] 5% | [3] 9.55% | [4] -10.8% | [5] 5.95% | [6] 24.9%

COc1cc(NS(=O)(=O)c2ccccc2)ccc1C
inactive: [1] 27.6% | [2] -20.3% | [3] 14.7% | [4] 12.3% | [5] 22.4% | [6] 24.9%

CCOc1cc(/C=C2/C=C(c3ccc(OC)cc3)OC2=O)ccc1O
inactive: [1] -13.9% | [2] 0.5% | [3] 4.5% | [4] -19.1% | [5] 2.75% | [6] -0.7%

N#C/C(=C\N1CC(=O)NC1=S)C(=O)c1ccc2ccccc2c1
inactive: [1] -20.4% | [2] 15.6% | [3] -26.2% | [4] 13.5% | [5] 3.25% | [6] -17.4%

OCC(O)C(O)C(O)C(O)C(O)C(O)CO (stereo unspecified)
inactive: [1] 1.8% | [2] 3.65% | [3] 7.35% | [4] 5.75% | [5] -1.2% | [6] 3.35%

Cc1ccn2c(=O)c(CCBr)c(C)nc2c1
inactive: [1] 12.8% | [2] -4.65% | [3] 5.25% | [4] 13.8% | [5] 6.05% | [6] 2.25%

Cc1ccc2c(c1)C1(OC(=O)c3ccccc31)c1ccc(F)cc1O2 (stereo unspecified)
inactive: [1] 55% | [2] 12.8% | [3] 36.9% | [4] 36.8% | [5] 22.7% | [6] 18.1%

C=CCOc1ccccc1C
inactive: [1] -21.9% | [2] -29.9% | [3] -0.85% | [4] 8.1% | [5] -21.7% | [6] -14.9%

CCOC(=O)/C=C/C=C(\OCC)C1CCC2C3CC=C4CC(OC(C)=O)CCC4(C)C3CCC12C (stereo unspecified)
inactive: [1] -4% | [2] -0.35% | [3] 23.1% | [4] 19.4% | [5] -3.3% | [6] -2.55%

O=C(CCCCCC(=O)NO)NO
inactive: [1] -0.8% | [2] -6.05% | [3] -7.2% | [4] -20.3% | [5] -9.4% | [6] -1.55%

O=C(NCCN1CCOCC1)c1ccc(I)cc1
inactive: [1] 31.8% | [2] 28.9% | [3] 45% | [4] 38.4% | [5] 32.1% | [6] 43.3%

Cc1[nH]c(=O)[nH]c(=O)c1NC=O
inactive: [1] -3.6% | [2] -28.3% | [3] -8.85% | [4] 14.6% | [5] -11.8% | [6] -27.1%

N=C1C=C/[N+](=C\C=CCO)C([O-])=N1
inactive: [1] -18.2% | [2] -20.6% | [3] -35.3% | [4] -2.55% | [5] -43.4% | [6] -3.2%

CCN(CC)CCC(O)(c1cccc(Cl)c1)C1CCCCC1 (stereo unspecified)
inactive: [1] -1.4% | [2] -6.25% | [3] -3.1% | [4] -68% | [5] -7.95% | [6] -7.25%

CCCCCCC(=O)/C=C/c1cccc(OCc2cccc(Cl)c2)c1
inactive: [1] 24.4% | [2] 16.8% | [3] 19.1% | [4] 16.8% | [5] 1.55% | [6] 4.65%

O=C(O)c1nc(N=Nc2ccc(S(=O)(=O)O)cc2)[nH]c1C(=O)O
inactive: [1] 25.1% | [2] -4.85% | [3] 9.8% | [4] -30.7% | [5] -2% | [6] 21.2%

CC1(C)Oc2ccc3ccccc3c2C(c2ccc(O)cc2)=C1c1ccccc1
inactive: [1] -51.5% | [2] -11% | [3] 5.2% | [4] 7.75% | [5] -3.1% | [6] -20.6%

Cc1ccc(C2(C#N)CCCC2)cc1
inactive: [1] 5.55% | [2] -1% | [3] 12% | [4] 3.85% | [5] 15.6% | [6] 4.7%

Nc1cc(N)n(C2=NCCN2)n1
inactive: [1] -1.5% | [2] -27.5% | [3] 8% | [4] 11.1% | [5] 0% | [6] -13.3%

CCOC(=O)NC(C)(C)CN(CCO)C(=O)OCC
inactive: [1] -5.9% | [2] -3.4% | [3] 1.4% | [4] -4.9% | [5] -21.9% | [6] -8.7%

Nc1cccc(C(F)(F)F)c1[N+](=O)[O-]
inactive: [1] -8.25% | [2] -28% | [3] -22.4% | [4] -23.4% | [5] -25.9% | [6] 18.1%

CC(=O)N/C(=C/c1ccccc1)C(=O)NC(C)(C)C
inactive: [1] -13.1% | [2] -6.15% | [3] -9.85% | [4] -4.25% | [5] 1.2% | [6] 0.05%

CCN(CC)c1cccc2c1C1(O)CCC3(CC21)OCCCCO3 (stereo unspecified)
inactive: [1] -33% | [2] -21.6% | [3] -57.3% | [4] -1.65% | [5] -45% | [6] -28.9%

C=CCOC(=O)OCCO
inactive: [1] 5.95% | [2] -0.55% | [3] -2.8% | [4] -34.5% | [5] -5.5% | [6] -15.9%

O=S(=O)(c1ccccc1)N1CCCN(S(=O)(=O)c2ccccc2)CC1
inactive: [1] -11.9% | [2] -0.45% | [3] 2.15% | [4] 3.1% | [5] 3.35% | [6] 0.7%

CCOC(=O)C(Cl)(Cl)C(Cl)(OCC)C(=O)OCC (stereo unspecified)
inactive: [1] 16.1% | [2] 26.1% | [3] 26.8% | [4] -24.4% | [5] 34.5% | [6] 22.2%

C=CCC(C(=O)NC(N)=O)c1ccccc1 (stereo unspecified)
inactive: [1] 3.9% | [2] -7.65% | [3] -11.3% | [4] 19.5% | [5] 8.05% | [6] 0.35%

C/C(=N/NC(=O)c1ccncc1)C(F)(F)F
inactive: [1] -29.8% | [2] 5.75% | [3] -25.9% | [4] -6.85% | [5] 14% | [6] 7.85%

CC(=O)Nc1ccc2c(c1)C(P(=O)(OC(C)C)OC(C)C)c1ccccc1-2 (stereo unspecified)
inactive: [1] 6% | [2] 19.6% | [3] 18.1% | [4] -1.4% | [5] 34.4% | [6] -2.8%
